Bioassay records from PubChem.
RN4220 kill = S. aureus RN4220 growth inhibition. inhibition, % (concentration not given with the values). AID 1259311. 330,000 compounds, 0.33% hits. OD600, 16 h; in the data active means inhibition above about 85%;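 further: plate controls were untreated cells for no effect and reference antibiotic for full effect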
Sa ugtP lethal = kills S. aureus RN4220 lacking UgtP; S. aureus RN4220 ugtP deletion, OD600 growth, 16 h; growth inhibition, % (concentration not given with the values); 330,000 compounds, 0.54% hits; AID 1259309; in the data active means growth inhibition above about 68%;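 further: plate controls were untreated wells for no effect and antibiotic for full effect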
PfHsp40 rescue = rescue of PfHsp40-mediated yeast toxicity | S. cerevisiae expressing PfHsp40, growth rescue, ATP luminescence | growth rescue, % at 12.5 µM | 340,000 compounds, 0.68% hits; in the data active means growth rescue above about 28%, passing the limit was not always enough;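 further: yeast W303a lacking pdr1 and pdr3 grown in galactose medium; growth measured after three days at 30 °C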
PrPC surface inh = cell surface PrPC inhibition, primary TR-FRET screen | P04156 | TR-FRET read-out | inhibition, % at 13.8 µM | AID 720596 | 370,000 compounds, 0.43% hits; in the data active means inhibition above about 24%; further: 0% = median of the test wells and 100% = reference compound wells
CCHF vOTU inh = blocks the CCHF virus ovarian tumor domain protease. CCHFV vOTU protease, Pep-AMC fluorescence. inhibition, % at 11.5 µM. 370,000 compounds, 0.55% hits. AID 651958; in the data active means inhibition above about 30%; further: 0% = vehicle wells with enzyme and 100% = no enzyme wells
PrP 5UTR inh = suppresses PrP 5' UTR mRNA reporter expression | cell-based PrP 5' UTR mRNA reporter, plate reader | inhibition, % (test concentration not listed) | 340,000 compounds, 0.35% hits | AID 488862; in the data active means inhibition above about 52%; further: 0 = median of the neutral control wells
* = called active by the depositor; nt = not tested or not shown. Compounds with a hit are over-represented: about 2.1% of the library has one in this group of screens.

SMILES	RN4220 kill	Sa ugtP lethal	PfHsp40 rescue	PrPC surface inh	CCHF vOTU inh	PrP 5UTR inh
Cc1cc(C)nc(SCC(=O)NN=C/C(Br)=C/c2ccccc2)n1	2.0	-8.5	nt	nt	nt	nt
O=[N+]([O-])c1ccc(NC(=S)NCCc2ccc(Cl)cc2)cc1	100.6*	99.9*	0.2	7.9	13.2	-8.2
CCOC(=O)c1sc(-c2ccc(C(F)(F)F)cc2)nc1O	18.9	-6.2	132.4*	-12.4	1.2	-68.6
c1ccc(-c2cnc(-c3ccccn3)nn2)cc1	-14.6	-5.6	4.6	-13.1	-4.2	-29.8
O=C1NC(=S)S/C1=C\c1ccc(SCc2ccccc2)o1	92.8*	89.5*	0.5	-12.8	18.2	-18.9
O=C(NNC(=O)c1cc(Cl)ccc1O)c1ccc(NS(=O)(=O)c2cccs2)cc1	17.0	-5.8	351.2*	-4.5	6.8	-15.6
O=C(Nc1ccccc1)C(Cl)C(=O)c1ccccc1 (stereo unspecified)	63.9	91.6*	4.2	2.2	-10.6	-40.9
Cc1nn(-c2ccccc2)c(N2CCCC2)c1/C=N/NC(=O)c1ccccc1O	nt	nt	1.5	-0.2	3.8	-8.1
CC(CC(=O)N1CCN(C=O)CC1)=NNC(=O)c1cc2ccccc2cc1O	7.5	-5.0	nt	nt	nt	nt
O=c1cc(N=Nc2ccc(Cl)cc2)[nH]c(=O)[nH]1	99.6*	100.4*	2.5	3.2	-1.2	-28.4
COc1ccc(C=NNC(=O)c2ccn[nH]2)cc1CN1CCOCC1	2.2	8.6	nt	nt	nt	nt
CC1CCc2c(sc3nc(C4CC4)nc(N4CCN(C(=O)c5ccco5)CC4)c23)C1 (stereo unspecified)	-13.9	16.0	160.7*	16.6	13.4	-25.5
COc1ccc(C)cc1Nc1nc(-c2ccccc2O)nc2ccccc12	52.8	91.3*	-0.4	8.4	5.1	-28.1
CCOc1ccc(Cl)cc1C1=CC(=O)CC(c2ccc(OC)cc2)C1 (stereo unspecified)	2.1	-18.1	nt	nt	nt	nt
CCOC(=O)N1CCN(C(=O)c2ccc3nc(-c4ccccc4)c(-c4ccccc4)nc3c2)CC1	-0.5	6.3	0.0	-5.7	3.8	-16.1
O=C(Nc1ccccc1Cl)ON=C(c1ccccc1)c1ccccn1	5.2	-1.0	nt	nt	nt	nt
Nc1nc(N)c2cc(Sc3ccc4ccccc4c3)ccc2n1	99.5*	99.4*	nt	-2.2	4.8	nt
O=C(NN=Cc1ccc(-c2cccc(C(F)(F)F)c2)o1)c1cccc(F)c1	-7.5	-2.5	nt	nt	nt	nt
O=C(CC1CC=CCC(NC(=O)OCC2c3ccccc3-c3ccccc32)C(=O)OCC2CCCN2C1=O)NC(CO)Cc1ccccc1 (stereo unspecified)	3.4	-8.0	nt	nt	nt	nt
CC1CN(C(C)CO)C(=O)c2cccc(NC(=O)Nc3ccc4c(c3)OCO4)c2OC1CN(C)S(=O)(=O)c1cccs1 (stereo unspecified)	0.0	2.0	nt	nt	nt	nt
Cc1cc(NS(=O)(=O)c2ccc(NC(=O)CSc3nnc(-c4ccco4)n3Cc3ccco3)cc2)nc(C)n1	4.9	0.6	54.4*	8.4	1.7	-24.1
Cc1cc(Br)cc(C=NNC(=O)c2ccc3c(c2)OCO3)c1O	-11.3	10.9	nt	nt	nt	nt
CCOC(=O)c1c(NC(=O)/C=C\C(=O)O)sc(C)c1-c1ccccc1	nt	nt	94.7*	5.9	6.2	-15.1
CCCn1c(=O)c(C(=O)NNS(=O)(=O)c2ccc(Cl)cc2)c(O)c2ccccc21	99.1*	100.4*	0.8	3.1	10.9	-23.6
Clc1ccc(-c2csc(-c3cccnc3)n2)s1	6.1	-6.1	29.4*	-1.3	-2.8	-45.3
SMILES	RN4220 kill	Sa ugtP lethal	PfHsp40 rescue	PrPC surface inh	CCHF vOTU inh	PrP 5UTR inh
COc1cc([N+](=O)[O-])cc(/C=N/NC(=O)c2cncc(Br)c2)c1O	nt	nt	779.7*	4.8	18.2	nt
O=C1c2ccccc2S(=O)(=O)c2cc(C(=O)N3CCC(C(=O)N4CCCCC4)CC3)ccc21	8.0	2.9	nt	-20.1	4.6	nt
CC(CC(=O)Nc1ccc(C)c(Cl)c1)=NNC(=O)Cc1ccccc1	5.8	0.7	nt	nt	nt	nt
O=C(COC(=O)c1ccc([N+](=O)[O-])o1)Nc1cccc2ccccc12	15.4	17.7	80.4*	-30.5	18.7	-4.3
COc1ccc(C)cc1S(=O)(=O)NC1CCCCCC1	4.4	11.1	-1.2	-0.1	-1.5	-11.5
CC(C)C(C)NC(=O)CSc1ccc(S(=O)(=O)N2CCOCC2)cn1 (stereo unspecified)	7.0	12.2	0.7	5.3	-3.3	-17.0
CCOC(=O)c1cc(CC)sc1NC(=O)C(c1ccccc1)c1ccccc1	0.1	89.3*	-1.5	6.4	6.3	-17.8
O=C(NCc1ccccc1)NC1(C(=O)Nc2ccc3c(c2)OCCO3)CCCCC1	6.9	-3.3	2.3	1.1	0.5	-0.7
Cc1ccc(S(=O)(=O)NCC(=O)NN=Cc2ccc(Cl)cc2)cc1	-2.5	-6.3	nt	nt	nt	nt
